# Measurements from PubChem BioAssay.
# “And” between values parts separate entries of the source, which are not always exact repeats. Identical values can stand only once. Results filed as inconclusive are left out. The source made the active and inactive calls. Unless noted, the rule behind the calls is not given here.
# How the values were obtained:
# [1] = circadian clock period modulators, cell-based, LOPAC library, luminescence reporter (AID 2774); conditions: circadian reporter cells, at 7 µM, actives lie on both sides;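 note: values are relative to mean of DMSO wells on each plate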
# [2] = system: Hepatitis C virus NS3 helicase; assay: HCV NS3 helicase inhibitors, primary screen, biochemical, fluorescence polarization, LOPAC1280 library (AID 687035; in the data active = inhibition above about 37%); conditions: Purified HCV NS3 helicase, Cy5-dT15 ssDNA binding fluorescence polarization; stronger effect = higher value; concentration not given here
# [3] = Cy5 fluorescence quenching or enhancement artefacts, artefact control for HCV NS3 helicase inhibitor project, biochemical, LOPAC1280 (AID 687037); conditions: Cy5-DNA-NS3h complex fluorescence interference counterscreen
# [4] = system: Aerobactin synthetase IucA (Klebsiella pneumoniae, hypervirulent); assay: IucA enzyme inhibition, biochemical, LOPAC library, absorbance readout (AID 1346212); conditions: IucA enzyme assay, absorbance (OD) readout; stronger effect = lower value;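 tested at 8 µM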;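 note: 100% = no compound wells and 0% = no enzyme wells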
# [5] = sensitizers of A549 cells to miR-34 induction, primary screen, imaging, A549 dox-inducible miR-34, nuclei and caspase counts (AID 1347080;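 active = compounds whose cell count with miR-34 switched on is under 0.7 times the count with it off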); conditions: A549 miR-34 inducible, Hoechst nuclei count, 48 h
# [6] = phospholipid biosynthesis inhibitors in animal cells, primary screen, cell-based, LOPAC library, screen 4 (AID 1347384); conditions: phospholipid biosynthesis inhibition screen, at 10 µM
# [7] = viability rescue of complex I mutant cybrids, primary screen, cell-based, galactose medium, ATP luminescence (AID 1645843;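 active = z-score of at least 1.8 in each of two replicates, scored against plate mean and spread of sample wells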;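 note: positive z means more ATP and so rescue of galactose-driven cybrid death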); conditions: complex I mutant cybrid cells, 72 h, stronger effect = higher value
# [8] = liver-stage malaria parasite growth inhibition, primary screen, cell-based, HepG2, luciferase luminescence, HepG2 viability (AID 624349; in the data active = parasite load remaining mostly below about 12%, no sharp cut-off; inactive = mostly above about 10%;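 note: 100% = mean of DMSO negative control wells on the same plate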); conditions: P. berghei liver stage in HepG2, luciferase luminescence, concentration not given here; parasite load remaining: stronger effect = lower value; viability: measured here: HepG2 viability without parasites
# [9] = growth inhibition of DIPG glioma cells, dose response, cell-based, SU-DIPG-XIII, MIPE4.0, CellTiter-Glo, qHTS (AID 1347061; cut-off not given, nearly all actives have AC50 up to about 37 µM;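 note: cells exposed to compound for 48 hours before readout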); conditions: SU-DIPG-XIII viability, CellTiter-Glo ATP luminescence
# [10] = growth inhibition of DIPG glioma cells, dose response, cell-based, JHH-DIPG-1, MIPE4.0, CellTiter-Glo, qHTS (AID 1347062; cut-off not given, nearly all actives have AC50 up to about 27 µM;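 for AC50: cells exposed to compound for two days before readout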); conditions: JHH-DIPG-1 viability, CellTiter-Glo ATP luminescence
# [11] = growth inhibition of DIPG glioma cells, dose response, cell-based, SU-DIPG-IV, MIPE4.0, CellTiter-Glo, qHTS (AID 1347063; cut-off not given, nearly all actives have AC50 up to about 30 µM;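 note: compound exposure lasted 48 hours before the viability readout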); conditions: SU-DIPG-IV viability, CellTiter-Glo ATP luminescence
# [12] = growth inhibition of DIPG glioma cells, dose response, cell-based, SU-DIPG-XIII, MIPE5.0, CellTiter-Glo, qHTS (AID 1347064; cut-off not given, nearly all actives have AC50 up to about 23 µM;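 note: cells exposed to compound for 48 hours before the viability read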); conditions: SU-DIPG-XIII viability, CellTiter-Glo ATP luminescence
# [13] = SU-DIPG-VI glioma cell viability, MIPE4.0 library, CellTiter-Glo luminescence, qHTS (AID 1347066; cut-off not given, nearly all actives have AC50 up to about 30 µM;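 note: cells exposed to compound for 48 hours before readout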); conditions: CellTiter-Glo ATP luminescence
# [14] = JHH-DIPG-1 glioma cell viability, MIPE5.0 library, CellTiter-Glo luminescence, qHTS (AID 1347067; cut-off not given, nearly all actives have AC50 up to about 26 µM;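 note: cells exposed to compound for 48 hours before readout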); conditions: JHH-DIPG-1 glioma viability, CellTiter-Glo ATP luminescence
# [15] = inhibitors of Cryptococcus chitosan production, flow cytometry, Cibacron Brilliant Red staining (AID 1347148); conditions: Cryptococcus neoformans chitosan, stronger effect = lower value; at 10 µM unless noted;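 note: compound exposure lasted three days at 37 degrees C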
# [16] = hESC survival regulators, cell-based (AID 493140); conditions: human embryonic stem cell survival screen; stronger effect = higher value;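 note: cells exposed to compounds for four days before counting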
# [17] = viability loss in pontine glioma line – cell-based, SU-DIPG-XXV, MIPE5.0, CellTiter-Glo, qHTS, dose response (AID 1347065; cut-off not given, nearly all actives have AC50 up to about 26 µM;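 note: cells exposed to compound for 48 hours before ATP readout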); conditions: CellTiter-Glo ATP luminescence
# [18] = SU-DIPG-XXV glioma cell viability, MIPE5.0 library, qHTS (AID 1347068; cut-off not given, nearly all actives have IC50 up to about 30 µM)
# [19] = growth inhibition of DIPG glioma cells, dose response, cell-based, SU-DIPG-XVII, MIPE5.0, CellTiter-Glo, qHTS (AID 1347060; cut-off not given, nearly all actives have AC50 up to about 26 µM;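 note: cells exposed to compound for 48 hours before viability readout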); conditions: SU-DIPG-XVII viability, CellTiter-Glo ATP luminescence
# [20] = measured here: relative caspase fold change +Dox/-Dox
# [21] = measured here: total cells with miR-34 induction, stronger effect = lower value
# [22] = measured here: total cells without miR-34 induction
compound,measurement,setting,value
NC(=O)c1cc(N2CC2)c([N+](=O)[O-])cc1[N+](=O)[O-],period change,[1],-0.165 h (inactive)
same,inhibition,[2],-2% (inactive)
same,fluorescence ratio (interference),[3],1 (inactive)
same,remaining activity,[4],112% (inactive)
same,fold change,[5]; stronger effect = lower value,1.03 (inactive)
same,fold change,[5]; [20],1.9
same,cell count,[5]; [21],4350
same,cell count,[5]; [22],4220
same,outcome,[6],inactive
same,z-score,[7],0.09 (inactive)
CO[C@H]1CC=C2CCN3CCC4=C(CC(=O)OC4)[C@]23C1,period change,[1],0.065 h (inactive)
same,inhibition,[2],-3% (inactive)
same,fluorescence ratio (interference),[3],1 (inactive)
same,remaining activity,[4],103% (inactive)
same,fold change,"[5]; stronger effect = lower value, cell number ratio, induced over uninduced",0.939 (inactive)
same,fold change,[5]; [20],1.26
same,cell count,[5]; [21],9420
same,cell count,[5]; [22],10000
same,outcome,[6],inactive
same,z-score,[7],0.375 (inactive)
C[C@H](N)CN1CCc2ccc(Br)cc21,period change,[1],0.205 h (inactive)
same,inhibition,[2],-3% (inactive)
same,fluorescence ratio (interference),[3],1 (inactive)
same,remaining activity,[4],115% (inactive)
same,fold change,[5]; stronger effect = lower value,1.19 (inactive)
same,fold change,[5]; [20],0.954
same,cell count,[5]; [21],9010
same,cell count,[5]; [22],7600
same,outcome,[6],inactive
same,z-score,[7],-0.65 (inactive)
COc1ccc2c(c[n+](C)c3c4cc5c(cc4ccc23)OCO5)c1OC,period change,[1],0.045 h (inactive)
same,parasite load remaining,[8],41.8% (inactive)
same,viability,[8],157%
same,inhibition,[2],-3% (inactive)
same,fluorescence ratio (interference),[3],0.9 (inactive)
same,remaining activity,[4],110% (inactive)
same,AC50,[9],26.4 µM (active)
same,AC50,[10],4.18 µM (active)
same,AC50,[11],5.26 µM (active)
same,AC50,[12],4.17 µM (active)
same,AC50,[13],8.33 µM (active)
same,AC50,[14],5.9 µM (active)
same,fold change,[5]; stronger effect = lower value,1.19 (inactive) and 0.771 (inactive)
same,fold change,[5]; [20],0.571 and 1.14
same,cell count,[5]; [21],525 and 1050
same,cell count,[5]; [22],442 and 1360
same,fold fluorescence,[15],7.04 [at 143.5 µM] (inactive)
same,outcome,[6],inactive
same,z-score,[7],-1.52 (inactive)
N#C/C(=C\c1ccc(O)c(O)c1)C(N)=S,survival,[16],132 (inactive)
same,remaining activity,[4],89.1% (inactive)
same,fold change,[5]; stronger effect = lower value,0.909 (inactive)
same,fold change,[5]; [20],1.22
same,cell count,[5]; [21],4790
same,cell count,[5]; [22],5270
same,fold fluorescence,[15],5.68 [at 227 µM] (inactive)
C[N+](C)(C)CCOC(=O)CBr,period change,[1],0.015 h (inactive)
same,inhibition,[2],-2% (inactive)
same,fluorescence ratio (interference),[3],1 (inactive)
same,remaining activity,[4],126% (inactive)
same,fold change,[5]; stronger effect = lower value,1.01 (inactive)
same,fold change,[5]; [20],2.27
same,cell count,[5]; [21],10100
same,cell count,[5]; [22],10100
same,outcome,[6],inactive
same,z-score,[7],0.69 (inactive)
Cc1nc(-c2ccc(-c3ccc(C(=O)N4CCc5cc6c(cc54)C4(CCN(C)CC4)CO6)cc3)c(C)c2)no1,period change,[1],0.165 h (inactive)
same,remaining activity,[4],96.4% (inactive)
same,outcome,[9],inactive
same,outcome,[10],inactive
same,outcome,[11],inactive
same,outcome,[13],inactive
CC(C)NC(C)Cc1ccc(I)cc1 (stereo not drawn),period change,[1],0.04 h (inactive)
same,inhibition,[2],-1% (inactive)
same,fluorescence ratio (interference),[3],1 (inactive)
same,remaining activity,[4],108% (inactive)
same,fold change,[5]; stronger effect = lower value,1.08 (inactive)
same,fold change,[5]; [20],0.905
same,cell count,[5]; [21],10800
same,cell count,[5]; [22],10000
same,outcome,[6],inactive
same,z-score,[7],-0.22 (inactive)
CC(=O)c1c(O)c(C)c(O)c(Cc2c(O)c3c(c(C(=O)/C=C/c4ccccc4)c2O)OC(C)(C)C=C3)c1O,period change,[1],0.065 h (inactive)
same,survival,[16],142 (inactive)
same,inhibition,[2],-3% (inactive)
same,fluorescence ratio (interference),[3],0.9 (inactive)
same,remaining activity,[4],100% (inactive)
same,AC50,[17],20.9 µM (active)
same,AC50,[14],23.5 µM (active)
same,outcome,[18],inactive
same,fold change,[5]; stronger effect = lower value,0.991 (inactive) and 1.02 (inactive)
same,fold change,[5]; [20],1.01 and 0.826
same,cell count,[5]; [21],1480 and 1570
same,cell count,[5]; [22],1490 and 1540
same,fold fluorescence,[15],4.65 [at 96.8 µM] (inactive)
same,outcome,[6],active
same,z-score,[7],-1.27 (inactive)
CC12NC(Cc3ccccc31)c1ccccc12 (stereo not drawn),period change,[1],0.25 h (inactive)
same,parasite load remaining,[8],63.2% (inactive)
same,viability,[8],167%
same,inhibition,[2],-3% (inactive)
same,fluorescence ratio (interference),[3],0.9 (inactive)
same,remaining activity,[4],120% (inactive)
same,fold change,[5]; stronger effect = lower value,1.01 (inactive) and 0.879 (inactive)
same,fold change,[5]; [20],1.28 and 2.22
same,cell count,[5]; [21],10300 and 11700
same,cell count,[5]; [22],10100 and 13300
same,outcome,[6],inactive
same,z-score,[7],-0.15 (inactive)
CN1CC[C@@]2(C)c3cc(O)ccc3N(C)C12 (stereo partly drawn),period change,[1],-0.055 h (inactive)
same,survival,[16],4.58 (inactive)
same,inhibition,[2],1% (inactive)
same,fluorescence ratio (interference),[3],1 (inactive)
same,remaining activity,[4],92.9% (inactive)
same,fold change,[5]; stronger effect = lower value,1.09 (inactive)
same,fold change,[5]; [20],1.19
same,cell count,[5]; [21],8970
same,cell count,[5]; [22],8270
same,outcome,[6],inactive
same,z-score,[7],-1.04 (inactive)
Cc1c(C(=O)c2cccc3ccccc23)c2cccc3c2n1[C@H](CN1CCOCC1)CO3,period change,[1],-0.065 h (inactive)
same,survival,[16],106 (inactive)
same,inhibition,[2],-8% (inactive)
same,fluorescence ratio (interference),[3],1 (inactive)
same,remaining activity,[4],99.8% (inactive)
same,AC50,[11],9.35 µM (active)
same,fold change,[5]; stronger effect = lower value,0.941 (inactive) and 0.94 (inactive)
same,fold change,[5]; [20],1.39 and 1.17
same,cell count,[5]; [21],5730 and 5540
same,cell count,[5]; [22],6090 and 5900
COc1cccc(OC)c1OCCNCC1COc2ccccc2O1 (stereo not drawn),remaining activity,[4],105% (inactive)
CCCC[N+]1(C)C2CC(OC(=O)[C@H](CO)c3ccccc3)CC1C1OC12 (stereo partly drawn),period change,[1],-0.065 h (inactive)
same,inhibition,[2],-1% (inactive)
same,fluorescence ratio (interference),[3],1 (inactive)
same,remaining activity,[4],117% (inactive)
same,fold change,[5]; stronger effect = lower value,0.937 (inactive)
same,fold change,[5]; [20],1.39
same,cell count,[5]; [21],9870
same,cell count,[5]; [22],10500
same,outcome,[6],inactive
same,z-score,[7],0.72 (inactive)
CC(C)Oc1cccnc1N(C)C1CCN(Cc2ccccc2)CC1,period change,[1],0.225 h (inactive)
same,inhibition,[2],-3% (inactive)
same,fluorescence ratio (interference),[3],1 (inactive)
same,remaining activity,[4],99.8% (inactive)
same,fold change,[5]; stronger effect = lower value,0.905 (inactive)
same,fold change,[5]; [20],1.08
same,cell count,[5]; [21],8620
same,cell count,[5]; [22],9520
same,outcome,[6],inactive
same,z-score,[7],-0.4 (inactive)
COC[C@H]1OC(=O)c2coc3c2[C@@]1(C)C1=C(C3=O)C2CCC(=O)[C@@]2(C)C[C@H]1OC(C)=O (stereo partly drawn),period change,[1],-0.52 h (inactive)
same,survival,[16],37.8 (inactive)
same,inhibition,[2],-1% (inactive)
same,fluorescence ratio (interference),[3],1 (inactive)
same,remaining activity,[4],109% (inactive)
same,AC50,[19],5.25 µM (active)
same,AC50,[9],23.5 µM (active)
same,AC50,[11],3.72 µM (active)
same,AC50,[17],2.63 µM (active)
same,AC50,[13],18.7 µM (active)
same,AC50,[14],4.17 µM (active)
same,fold change,[5]; stronger effect = lower value,1.01 (inactive)
same,fold change,[5]; [20],1.88
same,cell count,[5]; [21],3350
same,cell count,[5]; [22],3320
same,outcome,[6],inactive
same,z-score,[7],0.165 (inactive)
